Source: PubChem BioAssay (Tox21)
Where “and” joins values, the source holds several entries; their conditions need not be identical. Equal values may be shown once. Results filed as inconclusive are left out. Where a structure was tested more than once in an assay, its records may differ in their call. Calls of active or inactive are those of the source. Unless noted, calls follow the shape of the dose curve; as a rule, active = well fitted curve in the direction sought with a large enough effect in the repeat runs; inconclusive = weak or mixed curves; inactive = no such curve, though single readings can be large; an effect the other way counts as inactive or inconclusive.

What was measured:
[1] = molecular target: Thyrotropin receptor (Homo sapiens) (UniProt P16473); test: qHTS assay to identify small molecule antagonists of the thyroid stimulating hormone receptor (TSHR) signaling pathway (AID 1259385; calls by dose curve; also: nearly all actives have a fitted effect of over 20% in size)
Method in brief: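 TSHR-HEK293 cells were plated and held 18 h at 37C/5% CO2, then given compound plus Ro20-1724 and stimulated with TSH at 1.5 ng/mL final. After 30 min at room temperature, cAMP was detected with cAMP-d2/anti-cAMP-cryptate (1 h) by fluorescence.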

[2] = qHTS assay to identify small molecule agonists of the estrogen receptor alpha (ER-alpha) signaling pathway in the presence of an antagonist - cell viability counter screen (AID 1259386);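 also: cells exposed to compounds for 22 h at 37 °C before the viability read; nearly all actives have a fitted effect of over 30% in size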; also: potency is read from the fitted curve at half-maximal effect
Method in brief: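 VM7Luc4E2, stripped-serum pre-culture 5 d; 24hr plating; +ICI-182,780 10.0nM final; cpds 15 conc, 22hr, 37C/5% CO2; CellTiter-Fluor added at 21hr, fluorescence 1hr later.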

[3] = molecular target: Progesterone receptor (Homo sapiens) (UniProt P06401); test: qHTS assay to identify small molecule agonists of the progesterone receptor (PR) signaling pathway (AID 1346784; calls by dose curve; also: nearly all actives have a fitted effect of over 30% in size)
Method in brief: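 Seed PR-UAS-bla HEK 293T cells (2% charcoal-stripped FBS), incubate 6 hr at 37C; add compounds in DMSO, 16 hr at 37C; add LiveBLAzer B/G substrate, 2 hr RT; read fluorescence intensity.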

[4] = molecular target: Progesterone receptor (Homo sapiens) (UniProt P06401); test: qHTS assay to identify small molecule antagonists of the progesterone receptor (PR) signaling pathway (AID 1346795; active = well fitted inhibition curve with a large enough effect in the signal ratio in the repeat runs, not every such curve was filed as active; the % refers to the signal ratio; also: potency is read from the fitted curve at half-maximal effect)
Method in brief: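 Screening used a GripTite HEK293T line with PR-responsive UAS-beta-lactamase. Cells were challenged with compound in the presence of 1 nM R5020 final for 16 hr at 37C; B/G FRET substrate, 2 hr room temperature, fluorescence.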

[5] = qHTS assay to identify small molecule antagonists of the progesterone receptor (PR) signaling pathway - cell viability counter screen (AID 1346798); also: series mostly up to about 92 µM; nearly all actives have a fitted effect of over 50% in size
Method in brief: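 Measures cytotoxicity in parallel with the PR antagonist reporter read: HEK293T PR-UAS-bla cells get compound and R5020 for 16 hr, and remaining viable cells are quantified by CellTiter-Glo luminescence.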

[6] = qHTS assay to identify small molecule agonists of the progesterone receptor (PR) signaling pathway - cell viability counter screen (AID 1346799; calls by dose curve; also: nearly all actives have a fitted effect of over 45% in size)
Method in brief: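 Using the same plates as the PR reporter screen, HEK293T PR-UAS-bla cells received compounds for 16 hr at 37C and were then lysed with CellTiter-Glo; luminescence was read 30 min later at room temperature.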

[7] = qHTS assay to identify small molecule antagonists of the TGF-beta/Smad signaling pathway - cell viability counter screen (AID 1346824); also: nearly all actives have a fitted effect of over 50% in size
Method in brief: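 SBE-bla HEK 293T cells were plated overnight at 37 C, then given compounds in DMSO plus TGF-beta1 (added as 0.25 ng/mL solution) for 5 hr. After the bla read, CellTiter-Glo was added to the same wells and luminescence read after 30 min at room temperature.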

[8] = qHTS assay to identify small molecule agonists of the TGF-beta/Smad signaling pathway - cell viability counter screen (AID 1346829); also: nearly all actives have a fitted effect of over 45% in size; also: potency is read from the fitted curve at half-maximal effect
Method in brief: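 SBE-bla HEK 293T cells plated overnight, compound exposure 5 hr at 37 C. Viability read in the same wells by CellTiter-Glo luminescence after 30 min at room temperature, following the beta-lactamase read.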

[9] = qHTS assay to identify small molecule agonists of the TGF-beta/Smad signaling pathway (AID 1346859; active = well fitted activation curve with a large enough effect in the signal ratio in the repeat runs, not every such curve was filed as active; the % refers to the signal ratio; also: series mostly up to about 77 µM)
Method in brief: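 Beta-lactamase reporter activity downstream of Smad binding elements was measured in stably transfected HEK 293T cells; compounds were incubated for 5 hr, substrate for 2 hr at room temperature.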

[10] = molecular target: Thyrotropin-releasing hormone receptor (Homo sapiens) (UniProt P34981); test: qHTS assay to identify small molecule antagonists of the thyrotropin-releasing hormone receptor (TRHR) signaling pathway (AID 1346877; active = well fitted inhibition curve with a large enough effect in the repeat runs, not every such curve was filed as active; also: series mostly up to about 51 µM)
Method in brief: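 Intracellular calcium fluorescence, read kinetically every second over 3 min, reports TRH-evoked signalling in HEK293 cells carrying TRHR. Test compounds were added 5 min ahead of a 1 nM TRH challenge.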

Measured: Potency

Sequence of Thyrotropin-releasing hormone receptor (Homo sapiens) (P34981 whole entry, looked up): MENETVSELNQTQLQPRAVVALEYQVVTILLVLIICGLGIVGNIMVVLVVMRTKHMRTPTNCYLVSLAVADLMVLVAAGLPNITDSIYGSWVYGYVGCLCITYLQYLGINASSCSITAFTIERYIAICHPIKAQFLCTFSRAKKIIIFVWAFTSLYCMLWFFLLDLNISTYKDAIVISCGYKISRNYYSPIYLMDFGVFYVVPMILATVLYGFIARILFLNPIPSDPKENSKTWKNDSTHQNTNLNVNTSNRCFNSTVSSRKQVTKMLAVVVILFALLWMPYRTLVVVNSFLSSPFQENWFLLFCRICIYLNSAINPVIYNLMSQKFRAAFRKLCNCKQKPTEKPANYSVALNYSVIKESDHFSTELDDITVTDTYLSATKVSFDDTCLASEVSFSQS
Sequence of Progesterone receptor (Homo sapiens) (P06401 whole entry, looked up): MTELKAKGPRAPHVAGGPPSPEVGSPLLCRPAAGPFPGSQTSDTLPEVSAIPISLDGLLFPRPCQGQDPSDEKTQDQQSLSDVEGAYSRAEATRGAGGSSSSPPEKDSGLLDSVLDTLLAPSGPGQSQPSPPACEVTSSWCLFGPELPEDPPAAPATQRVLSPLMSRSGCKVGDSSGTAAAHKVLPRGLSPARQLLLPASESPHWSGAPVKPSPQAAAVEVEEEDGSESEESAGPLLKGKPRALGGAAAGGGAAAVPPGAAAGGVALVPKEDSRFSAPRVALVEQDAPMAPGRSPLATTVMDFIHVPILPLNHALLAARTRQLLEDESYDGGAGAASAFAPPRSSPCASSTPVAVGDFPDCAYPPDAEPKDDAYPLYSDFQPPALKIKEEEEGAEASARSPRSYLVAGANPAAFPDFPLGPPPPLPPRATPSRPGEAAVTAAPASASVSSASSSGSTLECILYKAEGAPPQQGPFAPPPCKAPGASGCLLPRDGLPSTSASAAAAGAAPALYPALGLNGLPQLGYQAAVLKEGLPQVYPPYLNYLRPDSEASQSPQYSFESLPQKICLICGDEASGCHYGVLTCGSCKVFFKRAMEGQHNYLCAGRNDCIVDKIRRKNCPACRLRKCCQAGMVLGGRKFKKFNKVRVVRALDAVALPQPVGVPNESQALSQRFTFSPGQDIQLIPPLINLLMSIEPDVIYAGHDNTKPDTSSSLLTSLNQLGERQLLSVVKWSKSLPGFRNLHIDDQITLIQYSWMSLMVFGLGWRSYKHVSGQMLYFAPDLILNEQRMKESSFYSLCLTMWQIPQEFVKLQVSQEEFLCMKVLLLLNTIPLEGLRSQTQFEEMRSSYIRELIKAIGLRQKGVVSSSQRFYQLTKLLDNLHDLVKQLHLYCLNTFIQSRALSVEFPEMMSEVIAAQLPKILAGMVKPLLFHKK
Sequence of Thyrotropin receptor (Homo sapiens) (P16473 whole entry, looked up): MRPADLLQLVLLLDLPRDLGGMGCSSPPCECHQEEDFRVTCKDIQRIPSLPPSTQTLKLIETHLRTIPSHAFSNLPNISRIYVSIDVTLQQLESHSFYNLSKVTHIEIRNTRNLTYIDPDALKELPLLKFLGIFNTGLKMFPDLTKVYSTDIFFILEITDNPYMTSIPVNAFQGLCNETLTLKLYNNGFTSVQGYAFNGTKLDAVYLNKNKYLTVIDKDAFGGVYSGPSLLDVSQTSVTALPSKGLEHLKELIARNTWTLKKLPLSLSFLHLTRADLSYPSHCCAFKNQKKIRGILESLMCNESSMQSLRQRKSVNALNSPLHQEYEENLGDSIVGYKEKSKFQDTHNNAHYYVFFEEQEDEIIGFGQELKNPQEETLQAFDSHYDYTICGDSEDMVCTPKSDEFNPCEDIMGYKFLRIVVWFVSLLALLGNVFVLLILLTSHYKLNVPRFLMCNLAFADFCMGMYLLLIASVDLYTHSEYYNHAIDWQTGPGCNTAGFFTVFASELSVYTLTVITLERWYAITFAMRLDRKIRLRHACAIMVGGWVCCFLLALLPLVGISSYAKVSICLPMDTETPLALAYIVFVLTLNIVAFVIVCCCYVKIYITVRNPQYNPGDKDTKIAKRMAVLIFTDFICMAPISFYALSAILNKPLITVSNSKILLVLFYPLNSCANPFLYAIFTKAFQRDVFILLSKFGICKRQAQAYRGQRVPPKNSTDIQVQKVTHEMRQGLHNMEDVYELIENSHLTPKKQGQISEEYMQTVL

Oc1ccc(Cl)cc1
inactive: all assays above

CCCCC(CC)C(=O)Cl (stereo unspecified)
not listed: [10]
inactive: all other assays above

OC[C@@H](O)[C@H]1O[C@@H]2O[C@H](C(Cl)(Cl)Cl)O[C@@H]2[C@H]1O
inactive: all assays above

Cc1cccc(C)c1N
inactive: all assays above

CC(C)c1cccc(C(C)C)c1O
not listed: [10]
inactive: all other assays above

O=C(O)COc1ccccc1
inactive: all assays above

CC(C)CCCCCCOC(=O)c1ccccc1C(=O)OCCCCCCC(C)C
not listed: [10]
inactive: all other assays above

Clc1cnc(Oc2ccc(Oc3ncc(Cl)cc3Cl)cc2)c(Cl)c1
not listed: [10]
inactive: all other assays above

C=CC(=O)OCC(CC)CCCC (stereo unspecified)
not listed: [10]
inactive: all other assays above

CCOc1ccc(N)cc1
inactive: all assays above

CN(C)C(=O)Nc1cccc(C(F)(F)F)c1
inactive: all assays above

CN(C)C(=O)Cl
inactive: all assays above

C=CC#N
inactive: all assays above

C=CC(=O)OCCCCCC(C)C
inactive: all assays above

CNC(=O)O/N=C/C(C)(C)SC
inactive: all assays above

COc1nc(NC(C)C)nc(NC(C)C)n1
not listed: [10]
inactive: all other assays above

CNc1cnn(-c2cccc(C(F)(F)F)c2)c(=O)c1Cl
not listed: [1]
inactive: all other assays above

O=C(O)C(Br)Br
not listed: [1] | [10]
inactive: all other assays above

O=S(=O)(O)OOS(=O)(=O)O
not listed: [1]
inactive: all other assays above

O=[N+]([O-])c1cc([As](=O)(O)O)ccc1O
not listed: [2]
inactive: all other assays above

C[C@H]1C(=O)O[C@@H]2CCN3CC=C(COC(=O)[C@](C)(O)[C@]1(C)O)[C@H]23
not listed: [3] | [4]
inactive: all other assays above

C=CCN=C=S
not listed: [5] | [10]
inactive: all other assays above

COP(=S)(OC)Oc1ccc(SC)c(C)c1
active: [4] 13.5 µM
not listed: [1] | [10]
inactive: all other assays above

CN(C)C(=O)C(c1ccccc1)c1ccccc1
not listed: [1]
inactive: all other assays above

Nc1ccc([As](=O)(O)O)cc1
inactive: all assays above

Cc1cc(Cl)ccc1OC(C)C(=O)O (stereo unspecified)
not listed: [1] | [10]
inactive: all other assays above

COc1cc(-c2ccc(N)c(OC)c2)ccc1N
active: [4] 48.8 µM and 27.3 µM and 46.3 µM
not listed: [1] | [5]
inactive: all other assays above

Cc1cccc(C)c1NC(=O)CN1CCCC1=O
not listed: [1] | [10]
inactive: all other assays above

CC12CC1(C)C(=O)N(c1cc(Cl)cc(Cl)c1)C2=O (stereo unspecified)
not listed: [1] | [4]
inactive: all other assays above

CN(C)CCC#N
not listed: [1] | [10]
inactive: all other assays above

CCCCCCCCCCCCCCCCCC(=O)O
10.8 µM (active) and inactive: [4]
not listed: [1] | [10]
inactive: all other assays above

Cc1cccc(N)c1
not listed: [1] | [10]
inactive: all other assays above

C=C(C)C(=O)OCC(CC)CCCC (stereo unspecified)
not listed: [5] | [10]
inactive: all other assays above

C[C@]12CC[C@H](O)CC1=CC[C@@H]1[C@@H]2CC[C@]2(C)C(=O)CC[C@@H]12
not listed: [4] | [9] | [10]
inactive: all other assays above

CNC(=O)O/N=C/C(C)(C)S(C)=O (stereo unspecified)
24.9 µM (active) and inactive: [8]
not listed: [7] | [10]
inactive: all other assays above

COC(=O)Nc1cccc(OC(=O)Nc2cccc(C)c2)c1
not listed: [1] | [10]
inactive: all other assays above

O=C(O)Cc1ccccc1
not listed: [1] | [10]
inactive: all other assays above

CCSC(=O)N1CCCCCC1
not listed: [6] | [10]
inactive: all other assays above

Nc1ccc(N)cc1
active: [2] 54.7 µM and 54.5 µM
not listed: [1] | [10]
inactive: all other assays above

OCC(O)CCl (stereo unspecified)
not listed: [3] | [4] | [10]
inactive: all other assays above

CCOP(=S)(OCC)Oc1ccc([N+](=O)[O-])cc1
not listed: [4] | [6] | [10]
inactive: all other assays above

COS(=O)(=O)OC
not listed: [1] | [10]
inactive: all other assays above

Cc1ccc(N=C=O)cc1N=C=O
not listed: [1] | [10]
inactive: all other assays above

CCCOC(=O)c1ccccc1C(=O)OCCC
not listed: [1] | [10]
inactive: all other assays above

ClC(Cl)c1ccccc1
not listed: [1]
inactive: all other assays above

Oc1c(Br)cc(Br)cc1Br
not listed: [4] | [6] | [10]
inactive: all other assays above

CNC(=O)O/N=C/C(C)(C)S(C)(=O)=O
not listed: [1]
inactive: all other assays above
